Results taken from PMC7819943, “Rice protein-binding microarrays: a tool to detect cis-acting elements near promoter regions in rice”.
Whole data set: some 35,000 sequences, median “fluorescence intensity (a.u.)” near 10,000, cut for the highest 2% near 52,000. The full list was thinned out, with the highest values kept by preference.

target: T1, OsWOX13 (Oryza sativa, UniProt Q5QMM3 1-267); assay: protein-binding microarray (RPBM); PBS, 2% BSA, 51.3 ng/ul salmon testes DNA, 50 uM zinc acetate, 200 nM TF, 25 C, 1 h; high values mean tight binding; conditions: protein: recombinant; tags: N-terminal polyhistidine and DsRed monomer fusion (pET32a); label: CyDye5-dUTP incorporated in the synthesized complementary strand; 3' TTTTT single-stranded linker to array surface; dsDNA, one strand shown
T1 sequence: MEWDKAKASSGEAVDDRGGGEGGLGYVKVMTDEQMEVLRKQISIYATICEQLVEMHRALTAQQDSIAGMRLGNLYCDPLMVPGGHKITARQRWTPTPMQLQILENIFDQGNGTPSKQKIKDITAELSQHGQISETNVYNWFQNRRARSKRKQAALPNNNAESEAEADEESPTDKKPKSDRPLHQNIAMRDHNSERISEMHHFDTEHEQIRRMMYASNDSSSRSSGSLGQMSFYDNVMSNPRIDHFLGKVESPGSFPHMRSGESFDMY
In short: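 Per-feature fluorescence intensity (arbitrary units), read on an Axon 4000B scanner, is the binding signal. Transcription factors carrying an N-terminal polyhistidine tag and DsRed fusion were expressed in E. coli BL21-CodonPlus and purified on Ni–NTA. A custom Agilent array, made double-stranded by primer extension with Cy5-dUTP and blocked with 2% BSA, was incubated with 200 nM protein in PBS, 2% BSA, salmon testes DNA and 50 µM zinc acetate at 25 °C for 1 h and then washed.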

Sequence | binding signal
ATATATATATATATATATATACATACATATACACACACACCGGAGTCACCTAGTGCAG | 7300 fluorescence intensity (a.u.)
TTTTGATCACACCATGATTGATGCACAAATCCATATGAACCGGAGTCACCTAGTGCAG | 36800 fluorescence intensity (a.u.)
ATGAAAGGAGTTGATTTGCACCGGTTTTCAAAGATGAAAACGGAGTCACCTAGTGCAG | 3470 fluorescence intensity (a.u.)
AATGAATTTAGATAGATATATATATCTAGATTCATTAGCACGGAGTCACCTAGTGCAG | 7940 fluorescence intensity (a.u.)
ATCTGTAATTTATTTTATTATTAGTCTACGCTTAATACTTCGGAGTCACCTAGTGCAG | 22000 fluorescence intensity (a.u.)
GTCTCTGTCTCTCGCTCTGATTGAAGTGTTCTGCTGCCATCGGAGTCACCTAGTGCAG | 20400 fluorescence intensity (a.u.)
CTATTAAATTGATTATATATGATTTGTAGTTTATAGTTGGCGGAGTCACCTAGTGCAG | 65100 fluorescence intensity (a.u.)
TTTGATAAAATCATAGATGTAGATTTTAATGTGATCTGAGCGGAGTCACCTAGTGCAG | 6270 fluorescence intensity (a.u.)
TAGTACTACTCATCACCAATCAGCTGCCACACATGCATGGCGGAGTCACCTAGTGCAG | 5430 fluorescence intensity (a.u.)
TACAATCACATTCAATTTGAAAAGAGAAGATGGCTCTTGGCGGAGTCACCTAGTGCAG | 9800 fluorescence intensity (a.u.)
CCTTCATTCATTTCCTAATCCCAATCCCACCCTCCATTTCCGGAGTCACCTAGTGCAG | 3570 fluorescence intensity (a.u.)
AGGTGTACATGATTGTTTGCTTCCTTGCTGCAGCTCGGCGCGGAGTCACCTAGTGCAG | 14100 fluorescence intensity (a.u.)
CATCCTCATTAACGGCAGATTAATACTATTTAGTCCATCTCGGAGTCACCTAGTGCAG | 3220 fluorescence intensity (a.u.)
TTTAAGATGATCAGATTTCTAATTGCAGTTCACCTTAACTCGGAGTCACCTAGTGCAG | 7420 fluorescence intensity (a.u.)
AATTGTCCCTGATTGACACCTCTTACTTGACCCTTCTTTCCGGAGTCACCTAGTGCAG | 42600 fluorescence intensity (a.u.)
CACTTAATTTGTTAATTAAATATATTTTCCAAACAAATTTCGGAGTCACCTAGTGCAG | 39100 fluorescence intensity (a.u.)
TTCTGATTAGTTACAACTTGAGTTCACTATTGTCATGATACGGAGTCACCTAGTGCAG | 37200 fluorescence intensity (a.u.)
ATATTATTATATTATAATTATACTGTATTTATATCTGATACGGAGTCACCTAGTGCAG | 9100 fluorescence intensity (a.u.)
TTGTTGATAACCGATAATTTGGTAAATTATTGATTTTATTCGGAGTCACCTAGTGCAG | 19900 fluorescence intensity (a.u.)
TAGATAGATTTAGTTTTGATAATGGATAGAGATATTGCCCCGGAGTCACCTAGTGCAG | 11600 fluorescence intensity (a.u.)
ATTCTCGATTTAACACTAATCATCATTATCCTAATAACCACGGAGTCACCTAGTGCAG | 6320 fluorescence intensity (a.u.)

Sequence | binding signal
TAGTCGTGTCAATTTGGAAAATTGGAAAGCCGTGGGGAGACGGAGTCACCTAGTGCAG | 11400 fluorescence intensity (a.u.)
TTCGTGCCTTTTGTTTGATAATTTCTTCATGCTATCTTTTCGGAGTCACCTAGTGCAG | 3660 fluorescence intensity (a.u.)
ACGTAATTATAGCTTATTTTGTTATGAGTTATTTTATCACCGGAGTCACCTAGTGCAG | 24500 fluorescence intensity (a.u.)
ATGAGCCTAACCATTTCTAGTGTTACTTACTCCATTTCAGCGGAGTCACCTAGTGCAG | 64200 fluorescence intensity (a.u.)
CATAAATTTTCCGTGCCAACTTTGATCATCCGTTTTATTTCGGAGTCACCTAGTGCAG | 5660 fluorescence intensity (a.u.)
AGTTGACAGTTCCAATTAATCGTTCATGCGACCCAATTGACGGAGTCACCTAGTGCAG | 21500 fluorescence intensity (a.u.)
GGAGTTGATTGATGGACCTAGAATTGGTTGAGATCCTCAGCGGAGTCACCTAGTGCAG | 63700 fluorescence intensity (a.u.)
AGCTGAAATTAAGAACAGACAGACATGATCACAGATCGAGCGGAGTCACCTAGTGCAG | 10100 fluorescence intensity (a.u.)
CGTAATTGCATCTCTATTTTCATCTCTACTTCATTTCTCTCGGAGTCACCTAGTGCAG | 37900 fluorescence intensity (a.u.)
TAGGTGATTAGTTGATTAATTAATCTTGAGCTCCTCCTAACGGAGTCACCTAGTGCAG | 58800 fluorescence intensity (a.u.)
GGGCCTGGTCCTGATTGGACTTCCTTATCTGTCTATCACACGGAGTCACCTAGTGCAG | 10700 fluorescence intensity (a.u.)
GCTCCTAACCAATCAGCGCACCCATCGTCCCAAAATCCCCCGGAGTCACCTAGTGCAG | 8480 fluorescence intensity (a.u.)
AAACAGTTTTCCCCAAAATTGATTGTAAATATACATATACCGGAGTCACCTAGTGCAG | 14900 fluorescence intensity (a.u.)
AACATGGAGAATATGCTAATTAGTAAAACATGTTGAAGTGCGGAGTCACCTAGTGCAG | 3290 fluorescence intensity (a.u.)
ATACATTGATTAATCAGCCAGCCAGCCAGCCAGCCACTGACGGAGTCACCTAGTGCAG | 28700 fluorescence intensity (a.u.)
CCAAATCAATCAAATCGCATTCCACCAATTCTCCACTCTCCGGAGTCACCTAGTGCAG | 27300 fluorescence intensity (a.u.)
ATAGATAGATAGATAGATAGATAGATTGATCGATCGATCGCGGAGTCACCTAGTGCAG | 55400 fluorescence intensity (a.u.)
TTTTATAATTCGATGACAAATTGAGAGACCTTGGGTGTACCGGAGTCACCTAGTGCAG | 13200 fluorescence intensity (a.u.)
ATGAGATAAATTGATTGTTAACCATGTATGTCTCTAAGGTCGGAGTCACCTAGTGCAG | 56400 fluorescence intensity (a.u.)
TTACCAAATTTCACTGTTAACAGCGGTGCGTGGGTATTGACGGAGTCACCTAGTGCAG | 6390 fluorescence intensity (a.u.)
TTGAGCCTAATTACGCCATGATTTGACAATGTGATGCTACCGGAGTCACCTAGTGCAG | 40200 fluorescence intensity (a.u.)
